Records with an inconclusive call do not appear. Calls of active or inactive are those of the source. The call rests on the fitted dose curve; in most records, active means well fitted inhibition curve with a large enough effect; inconclusive means small, poorly fitted or top-dose-only effect; inactive means flat fitted curve, though single readings scatter.
Tests used:
Experiment in all cases: qHTS profiling for inhibitors of Plasmodium falciparum proliferation (AID 504749); further: nearly all actives have a fitted effect of over 60% in size
Conditions in all cases: P. falciparum in erythrocytes, SYBR Green DNA, 72 h; series mostly up to 28.7 µM
AS120 = tested on: AS120
In short: (§1)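 Infected RBCs, 0.3% parasitemia/2.5% Hct final; cpd 72 h, 37 C, 5% CO2; lysis buffer with saponin/triton/SYBR Green I, o/n RT dark; FI 485/535; norm. to artemisinin (0.29 uM) and DMSO.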

ATS189 = tested on: ATS189
In short: as §1

ATS95 = tested on: ATS95
In short: as §1

C2A = tested on: C2A
In short: as §1

CP185 = tested on: CP185
In short: as §1

CP191 = tested on: CP191
In short: as §1

CP192 = tested on: CP192
In short: as §1

CP194 = tested on: CP194
In short: as §1

CP201 = tested on: CP201
In short: as §1

CP203 = tested on: CP203
In short: as §1

CP211 = tested on: CP211
In short: as §1

CP215 = tested on: CP215
In short: as §1

CP217 = tested on: CP217
In short: as §1

CP237 = tested on: CP237
In short: as §1

CP238 = tested on: CP238
In short: as §1

CP247 = tested on: CP247
In short: as §1

CP250 = tested on: CP250
In short: as §1

CP252 = tested on: CP252
In short: as §1

CP256 = tested on: CP256
In short: as §1

CP260 = tested on: CP260
In short: as §1

Measured: Potency
Potency means the concentration at half of the fitted maximal effect.

Cc1cccn2c(=O)c(-c3nnn[nH]3)cnc12
inactive: all assays above

Nc1ccc(C(=O)Nc2ccccc2N)cc1
inactive: all assays above

O=S1(=O)c2cccc3cccc(c23)N1CCCN1CCN(c2ccc(F)cc2)CC1
inactive: all assays above

CN1C2CCC1CC(OC(=O)c1c[nH]c3ccccc13)C2 (stereo not given)
inactive: all assays above

NCCc1ccn[nH]1
inactive: all assays above

CCCCCCCCCCCCCCCCOP(=O)([O-])OCC[N+](C)(C)C
inactive: all assays above

CCn1cc(C(=O)O)c(=O)c2cnc(N3CCCC3)nc21
inactive: all assays above

COc1cccc2c1C(=O)c1c(O)c3c(c(O)c1C2=O)C[C@@](O)(C(C)=O)C[C@@H]3O[C@H]1C[C@H](N)[C@H](O)[C@H](C)O1
active: AS120 3.98 µM | ATS189 8.91 µM | ATS95 4.47 µM | C2A 3.16 µM | CP185 4.47 µM | CP191 3.16 µM | CP192 6.01 µM | CP194 7.57 µM | CP201 9.53 µM | CP203 8.49 µM | CP211 3.79 µM | CP215 7.57 µM | CP217 1 µM | CP237 1 µM | CP238 3.98 µM | CP247 1.41 µM | CP250 1 µM | CP252 1.12 µM | CP256 1 µM | CP260 1.12 µM

CC(=O)Nc1c(I)cc(I)c(C(=O)O)c1I
inactive: all assays above

COc1cc(NS(C)(=O)=O)ccc1Nc1c2ccccc2nc2ccccc12
active: AS120 2.24 µM | ATS189 3.98 µM | ATS95 3.55 µM | C2A 1.78 µM | CP185 4.47 µM | CP191 0.794 µM | CP192 5.36 µM | CP194 4.78 µM | CP201 5.36 µM | CP203 4.26 µM | CP211 4.78 µM | CP215 3.38 µM | CP217 3.16 µM | CP237 1.58 µM | CP238 4.47 µM | CP247 1.26 µM | CP250 1.58 µM | CP252 0.891 µM | CP256 1 µM | CP260 1 µM

O=C1c2ccccc2C(=O)C1c1ccccc1
inactive: all assays above

CN1CCC[C@@H]1c1cccnc1
inactive: all assays above

Cc1cc(=O)n(-c2ccccc2)n1C
inactive: all assays above

Cc1ncc(CSSCc2cnc(C)c(O)c2CO)c(CO)c1O
inactive: all assays above

C=CCc1ccc(O)c(OC)c1
inactive: all assays above

C[C@H]1[C@H](NC(=O)/C(=N/OC(C)(C)C(=O)O)c2csc(N)n2)C(=O)N1S(=O)(=O)O (stereo in doubt)
inactive: all assays above

O=C1CCC(c2ccc(-n3ccnc3)cc2)=NN1
inactive: all assays above

CCOC(=O)OC(C)OC1=C(C(=O)Nc2ccccn2)N(C)S(=O)(=O)c2ccccc21 (stereo not given)
inactive: all assays above

C1CCc2nnnn2CC1
inactive: all assays above

CCOC(=O)n1ccn(C)c1=S
inactive: all assays above

Cc1c(C(C)C)c(=O)n(-c2ccccc2)n1C
inactive: all assays above

CC(C)(C(=O)c1cccnc1)c1cccnc1
inactive: all assays above

COc1cc2c(cc1OC)C(C(C(=O)N(CCc1ccc(OC)c(OC)c1OC)CCc1ccc(OC)c(OC)c1OC)c1ccccc1)=NCC2 (stereo not given)
active: ATS95 3.55 µM | CP185 10 µM | CP191 10 µM | CP192 13.5 µM | CP194 13.5 µM | CP201 15.1 µM | CP203 6.75 µM | CP211 12 µM | CP215 6.75 µM | CP217 4.47 µM | CP237 2 µM | CP238 6.31 µM | CP247 4.47 µM | CP250 7.08 µM | CP252 5.01 µM | CP256 5.62 µM | CP260 3.55 µM
inactive: AS120 | ATS189 | C2A

C[C@@H]1C(=O)NC2=Nc3cccc(Cl)c3CN21
inactive: all assays above

OCc1ccccc1O
inactive: all assays above

Reference: PubChem BioAssay (NCATS)
